Experimental data published in PubChem BioAssay (NCI).
The panel holds about 83,000 compounds, 20% with a hit somewhere; the sample as a whole holds those more often.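 How to read the values: 0–100, growth inhibition (40 = 60% inhibited); 0, no net growth; -100 to 0, cell death (-40 = 40% of starting cells died; -100 = all dead).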 Activity calls are given as the source filed them. How the source made its calls: active means growth percent below 10; inactive means the rest.

How the values were obtained:
Test in all cases: NCI-60 one-dose screen, 48 h (100 = growth as untreated, 0 = no growth, -100 = all killed)
Conditions in all cases: 10 µM unless noted
DU-145 prostate = test system: DU-145 prostate
K-562 leukemia = test system: K-562 leukemia
MALME-3M melanoma = test system: MALME-3M melanoma
MDA-MB-231 breast = test system: MDA-MB-231 breast
RXF 393 renal = test system: RXF 393 renal
SF-268 CNS = test system: SF-268 CNS
SF-295 CNS = test system: SF-295 CNS
SF-539 CNS = test system: SF-539 CNS
UACC-257 melanoma = test system: UACC-257 melanoma
M14 melanoma = test system: M14 melanoma
HCT-15 colon = test system: HCT-15 colon
HT29 colon = test system: HT29 colon
SNB-75 CNS = test system: SNB-75 CNS
SNB-19 CNS = test system: SNB-19 CNS
U251 CNS = test system: U251 CNS
PC-3 prostate = test system: PC-3 prostate
SK-MEL-5 melanoma = test system: SK-MEL-5 melanoma
UACC-62 melanoma = test system: UACC-62 melanoma
LOX IMVI melanoma = test system: LOX IMVI melanoma
SK-MEL-28 melanoma = test system: SK-MEL-28 melanoma

Measured: growth

c1ccc2cc(C[n+]3ccn(CCCCCCCCCCCCn4cc[n+](Cc5ccc6ccccc6c5)c4)c3)ccc2c1
inactive: HCT-15 colon 17.4%
active: DU-145 prostate -46.5% | K-562 leukemia -59% | MALME-3M melanoma -76.7% | MDA-MB-231 breast -74% | RXF 393 renal -52.2% | SF-268 CNS -79.5% | SF-295 CNS -40.3% | SF-539 CNS -78.6% | UACC-257 melanoma -67.5% | M14 melanoma -44.9% | HT29 colon -82.7% | SNB-75 CNS -96.2% | SNB-19 CNS -80.5% | U251 CNS -84.6% | PC-3 prostate -37.6% | SK-MEL-5 melanoma -93.5% | UACC-62 melanoma -81.7% | LOX IMVI melanoma -84.9% | SK-MEL-28 melanoma -72.3%

CCCCCCn1c(-c2ccc(C(=O)O/N=C(\N)c3ccc(OC)cc3)cc2)nc(-c2ccccc2)c1-c1ccccc1
active: DU-145 prostate -73.6% | K-562 leukemia -35.3% | MALME-3M melanoma -18.2% | MDA-MB-231 breast -24% | RXF 393 renal -59.6% | SF-268 CNS 3.04% | SF-295 CNS 1.78% | SF-539 CNS -84.1% | HCT-15 colon -41.1% | SNB-75 CNS -20.3% | U251 CNS -42.9% | PC-3 prostate 3.94% | LOX IMVI melanoma -91.6%
inactive: UACC-257 melanoma 48.3% | M14 melanoma 40.9% | HT29 colon 22% | SNB-19 CNS 32.5% | SK-MEL-5 melanoma 49.9% | UACC-62 melanoma 18.1% | SK-MEL-28 melanoma 42.1%

O=C(CCOCCNC(=O)COc1ccc2c(c1)OCC(c1ccc(F)cc1)C2=O)NCCCC(O)(P(=O)(O)O)P(=O)(O)O (stereo not given)
inactive: DU-145 prostate 108% | K-562 leukemia 105% | MALME-3M melanoma 113% | MDA-MB-231 breast 107% | RXF 393 renal 121% | SF-268 CNS 98.6% | SF-295 CNS 102% | SF-539 CNS 101% | UACC-257 melanoma 112% | M14 melanoma 109% | HCT-15 colon 98.9% | HT29 colon 104% | SNB-75 CNS 89.6% | SNB-19 CNS 99.6% | U251 CNS 107% | PC-3 prostate 102% | SK-MEL-5 melanoma 101% | UACC-62 melanoma 105% | LOX IMVI melanoma 97.8% | SK-MEL-28 melanoma 108%

CCOC(=O)CCN(C(=O)Nc1ccccc1)C1CCCCC1
inactive: DU-145 prostate 100% | K-562 leukemia 132% | MALME-3M melanoma 113% | MDA-MB-231 breast 110% | RXF 393 renal 177% | SF-268 CNS 104% | SF-295 CNS 108% | SF-539 CNS 98.9% | UACC-257 melanoma 119% | M14 melanoma 108% | HCT-15 colon 119% | HT29 colon 114% | SNB-75 CNS 83.5% | SNB-19 CNS 110% | U251 CNS 118% | PC-3 prostate 119% | SK-MEL-5 melanoma 99.2% | UACC-62 melanoma 106% | LOX IMVI melanoma 118% | SK-MEL-28 melanoma 131%

COc1c(N2CC3CCCN(C(C)=O)C3C2)c(F)cc2c(=O)c(C(=O)N[C@H]3C(O)[C@@H](O)C(CO)O[C@H]3O)cn(C3CC3)c12 (stereo not given in full)
inactive: DU-145 prostate 112% | K-562 leukemia 103% | MALME-3M melanoma 117% | MDA-MB-231 breast 103% | RXF 393 renal 128% | SF-268 CNS 92.3% | SF-295 CNS 103% | SF-539 CNS 103% | UACC-257 melanoma 103% | M14 melanoma 110% | HCT-15 colon 98.5% | HT29 colon 105% | SNB-75 CNS 100% | SNB-19 CNS 99.4% | U251 CNS 102% | PC-3 prostate 108% | SK-MEL-5 melanoma 101% | UACC-62 melanoma 101% | LOX IMVI melanoma 87.1% | SK-MEL-28 melanoma 112%

COc1ccc(C(Cc2ccccc2)NCCN2CCOCC2)cc1 (stereo not given)
inactive: DU-145 prostate 110% | K-562 leukemia 101% | MALME-3M melanoma 86.8% | MDA-MB-231 breast 110% | RXF 393 renal 104% | SF-268 CNS 98% | SF-295 CNS 99.4% | SF-539 CNS 99.6% | UACC-257 melanoma 109% | M14 melanoma 90.6% | HCT-15 colon 99.8% | HT29 colon 87.7% | SNB-75 CNS 97.4% | SNB-19 CNS 106% | U251 CNS 108% | PC-3 prostate 93.8% | SK-MEL-5 melanoma 108% | UACC-62 melanoma 100% | LOX IMVI melanoma 91.4% | SK-MEL-28 melanoma 103%

O=C(/C=C/c1ccc([N+](=O)[O-])o1)NNC(=O)c1cc2ccccc2cc1O
active: K-562 leukemia 3.48% | MALME-3M melanoma -36.3% | RXF 393 renal -20.8% | SF-268 CNS -3.99% | SF-539 CNS -22.6% | UACC-257 melanoma -16.5% | M14 melanoma -93.3% | HCT-15 colon -62.7% | HT29 colon 7.4% | SK-MEL-5 melanoma -86.9% | UACC-62 melanoma -99.1% | LOX IMVI melanoma -10.5% | SK-MEL-28 melanoma -46.1%
inactive: DU-145 prostate 11.7% | MDA-MB-231 breast 21% | SF-295 CNS 54.8% | SNB-75 CNS 45.7% | SNB-19 CNS 33.5% | U251 CNS 17.5% | PC-3 prostate 38.4%

Cc1cc(O)c(C2=NN(c3ccc(S(N)(=O)=O)cc3)C(c3ccccc3O)C2)cc1Cl (stereo not given)
active: DU-145 prostate 1.2% | K-562 leukemia -36.6% | MDA-MB-231 breast 4.16% | RXF 393 renal -10.3% | SF-539 CNS -21.2% | M14 melanoma -68.5% | HT29 colon -18.4% | U251 CNS 2.38% | PC-3 prostate 9.8% | LOX IMVI melanoma -89.6%
inactive: MALME-3M melanoma 21.8% | SF-268 CNS 10.8% | SF-295 CNS 58.5% | UACC-257 melanoma 66.5% | HCT-15 colon 17.5% | SNB-75 CNS 41.5% | SNB-19 CNS 65.4% | SK-MEL-5 melanoma 36.8% | UACC-62 melanoma 21.3% | SK-MEL-28 melanoma 53.9%

C=C1CC[C@@]2(C#N)[C@H]3[C@H](CC[C@@H]2C)[C@@H](C)C[C@@H](CC(C)(C)C#N)[C@H]13
active: K-562 leukemia 9.97%
inactive: DU-145 prostate 45.4% | MALME-3M melanoma 103% | MDA-MB-231 breast 61.3% | RXF 393 renal 86.2% | SF-268 CNS 47% | SF-295 CNS 14.4% | SF-539 CNS 43.9% | UACC-257 melanoma 71.9% | M14 melanoma 20.9% | HCT-15 colon 43.6% | HT29 colon 46.8% | SNB-75 CNS 44.6% | SNB-19 CNS 56.4% | U251 CNS 46.4% | PC-3 prostate 23.2% | SK-MEL-5 melanoma 37.5% | UACC-62 melanoma 43.5% | LOX IMVI melanoma 26.6% | SK-MEL-28 melanoma 60.3%

COc1cc(C2CC(c3cccc(Br)c3)=NN2C(C)=O)cc(OC)c1OC (stereo not given)
active: MDA-MB-231 breast 4.94% | SF-295 CNS 0.219% | SF-539 CNS -5.96% | M14 melanoma 8.38%
inactive: DU-145 prostate 20% | K-562 leukemia 49.2% | MALME-3M melanoma 54.2% | RXF 393 renal 33.3% | SF-268 CNS 55.3% | UACC-257 melanoma 81.7% | HCT-15 colon 13.4% | HT29 colon 13.8% | SNB-75 CNS 12% | SNB-19 CNS 40.8% | U251 CNS 12.2% | PC-3 prostate 37.1% | SK-MEL-5 melanoma 23% | UACC-62 melanoma 14.8% | LOX IMVI melanoma 50.1% | SK-MEL-28 melanoma 70.2%

O=c1c2cc(F)ccc2sc2c(NCCO)nc3ccccc3c12
inactive: DU-145 prostate 112% | K-562 leukemia 98.3% | MALME-3M melanoma 120% | MDA-MB-231 breast 98.1% | RXF 393 renal 109% | SF-268 CNS 103% | SF-295 CNS 104% | SF-539 CNS 99.9% | UACC-257 melanoma 104% | M14 melanoma 114% | HCT-15 colon 101% | HT29 colon 107% | SNB-75 CNS 87% | SNB-19 CNS 94% | U251 CNS 97.6% | PC-3 prostate 105% | SK-MEL-5 melanoma 99.4% | UACC-62 melanoma 94.2% | LOX IMVI melanoma 97.2% | SK-MEL-28 melanoma 126%

Cc1ccc2c(-c3cc(-c4ccccc4)nc(N)c3C#N)cc(=O)oc2c1
inactive: DU-145 prostate 107% | K-562 leukemia 108% | MALME-3M melanoma 94.8% | MDA-MB-231 breast 101% | RXF 393 renal 110% | SF-268 CNS 99.1% | SF-295 CNS 109% | SF-539 CNS 94.7% | UACC-257 melanoma 101% | M14 melanoma 108% | HCT-15 colon 105% | HT29 colon 90.1% | SNB-75 CNS 100% | SNB-19 CNS 94.1% | U251 CNS 100% | PC-3 prostate 89.2% | SK-MEL-5 melanoma 97% | UACC-62 melanoma 90.1% | LOX IMVI melanoma 91.8% | SK-MEL-28 melanoma 105%

O=C(CSc1nc2ccccc2[nH]1)Nc1cccc(Cl)c1
inactive: DU-145 prostate 101% | K-562 leukemia 100% | MALME-3M melanoma 97.2% | MDA-MB-231 breast 76.5% | RXF 393 renal 114% | SF-268 CNS 97.1% | SF-295 CNS 104% | SF-539 CNS 103% | UACC-257 melanoma 117% | M14 melanoma 105% | HCT-15 colon 109% | HT29 colon 112% | SNB-75 CNS 81.6% | SNB-19 CNS 91.4% | U251 CNS 104% | PC-3 prostate 99.3% | SK-MEL-5 melanoma 104% | UACC-62 melanoma 87.6% | LOX IMVI melanoma 99.6% | SK-MEL-28 melanoma 106%

COc1ccc(C(=O)n2nc(-c3ccccc3)nc2N)cc1OC
inactive: DU-145 prostate 104% | K-562 leukemia 80.1% | MALME-3M melanoma 102% | MDA-MB-231 breast 85.1% | RXF 393 renal 98.3% | SF-268 CNS 95.4% | SF-295 CNS 103% | SF-539 CNS 91% | UACC-257 melanoma 98.4% | M14 melanoma 105% | HCT-15 colon 96.8% | HT29 colon 91.9% | SNB-75 CNS 81.1% | SNB-19 CNS 95.7% | U251 CNS 90.4% | PC-3 prostate 87.9% | SK-MEL-5 melanoma 93.3% | UACC-62 melanoma 86.7% | LOX IMVI melanoma 91.7% | SK-MEL-28 melanoma 107%

NC1=NC(c2cccc(Br)c2)c2sc3ccc(Cl)cc3c2N1 (stereo not given)
inactive: DU-145 prostate 111% | K-562 leukemia 86.6% | MALME-3M melanoma 95.6% | MDA-MB-231 breast 88.4% | RXF 393 renal 110% | SF-268 CNS 94% | SF-295 CNS 103% | SF-539 CNS 108% | UACC-257 melanoma 98.8% | M14 melanoma 98.4% | HCT-15 colon 103% | HT29 colon 104% | SNB-75 CNS 75.6% | SNB-19 CNS 97.3% | U251 CNS 103% | PC-3 prostate 88.7% | SK-MEL-5 melanoma 96.5% | UACC-62 melanoma 84.5% | LOX IMVI melanoma 98.8% | SK-MEL-28 melanoma 118%
